# Test results from PubChem BioAssay (NCATS).
# Active and inactive are the calls of the source. Where a call stands in place of a potency, no number is given. Calls follow the shape of the dose curve; as a rule, active = well fitted activation curve with a large enough effect; inconclusive = small, poorly fitted or top-dose-only effect; inactive = no such curve, though single readings can be large or run the other way. Residues, ends and D or L forms follow the SMILES beside them. *: point of attachment. Cbz = O=C(OCc1ccccc1)*
# Target: Cytochrome P450 3A4 (Homo sapiens) (UniProt P08684)
# Sequence (P08684 whole entry, looked up): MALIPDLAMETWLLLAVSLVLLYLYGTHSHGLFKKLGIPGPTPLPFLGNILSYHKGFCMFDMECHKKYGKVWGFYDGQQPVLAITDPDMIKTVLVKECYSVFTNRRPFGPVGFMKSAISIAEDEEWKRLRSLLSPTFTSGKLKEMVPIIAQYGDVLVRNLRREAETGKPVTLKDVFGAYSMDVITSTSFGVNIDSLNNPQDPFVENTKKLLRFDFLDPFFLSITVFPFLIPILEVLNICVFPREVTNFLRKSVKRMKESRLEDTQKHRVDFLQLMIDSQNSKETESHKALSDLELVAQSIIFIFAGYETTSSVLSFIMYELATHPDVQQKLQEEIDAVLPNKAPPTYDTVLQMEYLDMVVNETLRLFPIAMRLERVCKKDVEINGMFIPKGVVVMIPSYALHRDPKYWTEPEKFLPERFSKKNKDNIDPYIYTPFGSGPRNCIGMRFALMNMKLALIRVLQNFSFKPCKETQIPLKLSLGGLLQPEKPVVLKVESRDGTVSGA
# Experiment: qHTS Assay for Activators of Cytochrome P450 3A4 (AID 885); also: nearly all actives have a fitted effect of over 65% in size
# Details: recombinant CYP3A4, Luciferin-PPXE luminescence, 60 min; series mostly up to 57.1 µM
# Method: NIH Molecular Libraries Screening Centers Network [MLSCN]
# NIH Chemical Genomics Center [NCGC]
# The P450 gene superfamily is involved in the metabolism and clearance of xenobiotics. This assay used human CYP3A4 to measure the dealkylation of luciferin-6' phenylpiperazinylyl (Luciferin-PPXE; […]) to luciferin. The luciferin is then measured by luminescence after the addition of a luciferase detection reagent. Luciferin-PPXE concentration in the assay was equal to its KM for CYP3A4. Inhibitors and some substrates limit the production of luciferin, and decrease measured luminescence; activators increase the production of luciferin and luminescence.
# NCGC Assay Protocol Summary:
# Two uL of enzyme and substrate mix (final concentrations: 20nM CYP3A4, 25uM Luciferin-PPXE, 200mM KPO4) were dispensed into a white, solid bottom 1536-well microtiter plate. 23nL of compound was transferred by a pin tool. The plate was incubated at RT for 10 min. Two uL of an NADPH regeneration solution (Promega supplied reagent) was dispensed and the reaction was allowed to continue for 60 min at RT. Then the reaction was stopped by reconstituted luciferin detection buffer. After another 20 min of incubation the plate was read on the ViewLux (Perkin Elmer) at 60 sec exposure and 2x2 binning. This protocol was carried out with Promega-Glo reagents and further information can be found at http://www.promega.com/tbs/tb325/tb325.pdf. Data were normalized to the to AC100 inhibition (57 uM ketoconazole).
# Keywords: P450, CYP2D6, Luciferase, MLSMR, MLSCN, NIH Roadmap, qHTS, NCGC
# Potency is read from the fitted curve at half-maximal effect.
SMILES,Potency,"activity change, positive = activation"
c1ccc(C(NCCNC(c2ccccc2)c2ccccc2)c2ccccc2)cc1,5.01 µM (active),
NC(=O)CNCCC(c1ccccc1)c1ccccc1,inactive,
C[C@H](O)C(=O)C1=Nc2c(nc(N)[nH]c2=O)NC1,inactive,
O=[N+]([O-])c1cccc2c(Br)[nH]nc12,inactive,
COc1cc(/C=C(\C#N)C(=O)c2ccc(O)c(O)c2)cc(I)c1O,inactive,
O=C1Cc2c([nH]c3ccc(Br)cc23)-c2ccccc2N1,inactive,
Cn1c(=O)c2[nH]c(C3CCCC3)nc2n(C)c1=O,inactive,
Nc1nc2c(cnn2CCc2ccccc2)c2nc(-c3ccco3)nn12,inactive,
CCCCCCCC/C=C\CCCCCCCC(=O)NCCc1ccc(O)c(O)c1,inactive,
N#CC(C#N)=C(N)/C(C#N)=C/c1ccc(O)cc1,inactive,
COc1ccccc1N1CCN(CCCCNC(=O)c2ccc3ccccc3c2)CC1,inactive,
c1ccc2nc(C3=NCCN3)ccc2c1,inactive,
CNC(=O)c1cc2c(cn1)[nH]c1ccccc12,inactive,
CCN(CC)CCOC(=O)c1cc(Cl)c(N)cc1OC,inactive,
CC(C)(C)c1cc(/C=C(\C#N)C(N)=S)cc(C(C)(C)C)c1O,inactive,
Nc1ncnc2c1c(-c1ccc(Oc3ccccc3)cc1)cn2C1CCCC1,3.16 µM (active),
c1ccc(CN2CCC3(CCCc4ccccc43)CC2)cc1,25.1 µM (active),
NC[C@@H]1O[C@H](c2ccccc2)Cc2c1ccc(O)c2O,inactive,
CCn1c(=O)[nH]c2cc(Cl)c(Cl)cc21,inactive,
CN1CCN(c2nc3cc(C(F)(F)F)ccc3n3cccc23)CC1,inactive,

SMILES,Potency,"activity change, positive = activation"
Clc1nccc2c1ccc1ccccc12,inactive,
S=C(S)N1CCCC1,inactive,
O=c1onc2n1-c1cc(Br)ccc1OC2,inactive,
COc1cc(N)c(Cl)cc1C(=O)OCCN1CCCCC1,inactive,
CCc1ccc2c(-c3cccc(Cl)c3)nc(=O)n(CC)c2n1,inactive,
N=C(N)SCCN,inactive,
Cc1cccc(C(=O)NCN2CCN(c3ccccc3C#N)CC2)c1,inactive,
Cc1ccc([N+](=O)[O-])cc1S(=O)(=O)N(C)C,inactive,
CCCCCCN(CCCCCC)C(=O)Cc1c(-c2ccc(F)cc2)[nH]c2ccccc12,inactive,
O=c1[nH]c(=S)[nH]c(-c2ccccc2)c1Cc1c(O)ccc2ccccc12,,-42.7% [at 11.4 µM] (inactive)
COc1ccc(CCN(C)CCc2ccc(OC)c(OC)c2)cc1OC,inactive,
O=C(O)c1ccccc1Nc1cccc(OCc2ccc3ccccc3n2)c1,inactive,
CC(=O)NCCc1c[nH]c2ccc(O)cc12,inactive,
C=C1C(=O)O[C@@H]2[C@H]3O[C@]3(C)CCC=C(C)CC[C@@H]12,inactive,
CC(C)[C@H](NC(=O)OCc1ccccc1)C(=O)N[C@H](C=O)Cc1ccccc1 (Cbz-Val-Phe-aldehyde),inactive,
NC(=Nc1ccccc1)NC(=O)c1nc(Cl)c(N)nc1N,inactive,
CC(C)(CO)Cc1cc(C(C)(C)C)c(O)c(C(C)(C)C)c1,inactive,
N#C/C(=C\c1ccc(O)c(O)c1)C(=O)NCCc1ccccc1,inactive,
CNCCNS(=O)(=O)c1cccc2cnccc12,inactive,
N[C@H](C(=O)O)c1cc(O)cc(O)c1,inactive,
